A selection: hits, their analogues and other compounds. The true share with any hit is near 11%.
Insulin prom inh: inhibitors of insulin promoter-driven GFP, primary screen, imaging, TRM-6 cells (human fetal islet line), eGFP reporter, cell count. reporter expression induced with tamoxifen. inhibition, % at 2 µM. actives 0.9% (n = 130,000);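 active = inhibition above the mean plus 3 SD, with well images judged a real hit on visual review, cut at about 60% in these data, passing the limit was not always enough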
L major viab: Leishmania major promastigote growth inhibition, primary screen; actives 9% (n = 200,000); inhibition, % at 10 µM; Leishmania major promastigotes, resazurin fluorescence viability; in the data active = inhibition above about 50%;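 also: promastigotes grown with compound for 44 hours at 28 °C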
WT yeast gro inh: growth inhibition of WT strain, primary screen, mitochondrial fusion inhibitor project, WT and mutant strains, chemical genetic. mitochondrial fusion phenotypic screen. inhibition, % at 10 µM. actives 2.1% (n = 190,000); in the data active = inhibition above about 58%; tested in S. cerevisiae
Ins promoter up: insulin promoter activators in MIN6 cells, imaging, high-content screening, mouse beta cells; z-score at 5 µM; actives 0.3% (n = 190,000); AID 1625, 2009; MIN6 insulin promoter-GFP reporter; active compounds read high;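 active = z-score above 3 at 5 µM with at least 500 cells counted in the well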
Autophagy mod: autophagy modulators in MEF cells, primary screen, imaging, high-content, MEF GFP-LC3 | MEF GFP-LC3 puncta imaging; test concentration mostly 10 µM | calls only at 10 µM (by protocol) | actives 0.98% (n = 190,000) | AID 463193, 2010;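 active = percentage of spot-positive cells more than 3 SD above its plate mean, without a fluorescence outlier flag or 80% toxicity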
Numbers stand for hits.

Screening CCOC(=O)c1cnc(SCCc2ccccc2)nc1N returned Insulin prom inh inactive, L major viab inactive, WT yeast gro inh inactive, Ins promoter up inactive and Autophagy mod inactive.
Cc1cccc(-n2c(SCC(=O)N3CC(=O)Nc4ccccc43)nc3ccccc3c2=O)c1C was read as Insulin prom inh inactive, L major viab inactive, WT yeast gro inh inactive, Ins promoter up inactive and Autophagy mod inactive.
`Cn1nnnc1NCc1cccc(Cl)c1Cl` gave Insulin prom inh inactive, L major viab inactive, WT yeast gro inh inactive, Ins promoter up inactive and Autophagy mod inactive.
Cc1ccc(Sc2ncnc3onc(C)c23)c(C)c1 was read as Insulin prom inh inactive, L major viab inactive, WT yeast gro inh 61, Ins promoter up inactive and Autophagy mod inactive.
Cc1cc(C)c2ccc(Cl)cc2n1 was read as Ins promoter up inactive.
CCn1c(O)c(/C=N/N=C/c2ccccc2)c2ccc(C3=NNC(=O)CC3)cc21 was read as Insulin prom inh inconclusive, L major viab 89, WT yeast gro inh inactive, Ins promoter up inactive and Autophagy mod inactive.
For COC(=O)c1ccc(Sc2ccccc2NS(=O)(=O)c2ccc(OC)cc2)nc1 the results were Insulin prom inh inactive, L major viab inactive, WT yeast gro inh inactive, Ins promoter up inactive and Autophagy mod inactive.
For COc1ccc(C2C(C(=O)OC3CCCCC3)=C(C)Nc3nnnn32)c(OC)c1OC (configuration not stated) the results were Insulin prom inh inactive, L major viab 91, WT yeast gro inh inactive, Ins promoter up inactive and Autophagy mod inactive.
`CC1(C)CC(=O)C2=C(C1)NC1=C(C(=O)c3ccccc31)C2c1cccnc1` (configuration not stated) gave Insulin prom inh inactive, L major viab inactive, WT yeast gro inh inactive and Autophagy mod inactive.
Screening Cc1nc(N2N=C3/C(=C/c4ccc(F)cc4)CCCC3C2c2ccc(F)cc2)sc1C(=O)N(C)C (configuration not stated) returned Insulin prom inh inactive, L major viab inactive, WT yeast gro inh 74, Ins promoter up inactive and Autophagy mod inactive.
`Clc1ccc(OCCn2cnc3ccccc32)cc1` gave Insulin prom inh inactive, L major viab inactive, WT yeast gro inh inactive, Ins promoter up inactive and Autophagy mod inactive.
Screening O=C(O)/C(=C\C(=O)c1ccccc1)Nc1ccccc1 returned Ins promoter up inactive.
NC(=O)SCC(=O)Nc1ccc(Cl)c(Cl)c1 was read as L major viab 98.0, WT yeast gro inh inactive, Ins promoter up inactive and Autophagy mod inactive.
`Cc1nc(SCc2c(F)cccc2Cl)n[nH]1` gave Insulin prom inh inactive, L major viab inactive, WT yeast gro inh inactive, Ins promoter up inactive and Autophagy mod inactive.
Screening CCOc1ccc2[nH]c(=O)c(C(c3nnnn3Cc3ccco3)N3CCCC(C)C3)cc2c1 (configuration not stated) returned Insulin prom inh inactive, L major viab inactive, WT yeast gro inh inactive, Ins promoter up inactive and Autophagy mod inactive.
`CCn1cc(C(=O)NC2CCC(C)CC2)c(=O)c2cc(S(=O)(=O)N3CCCCC3)ccc21` (configuration not stated) gave L major viab 76.1, WT yeast gro inh inactive, Ins promoter up inactive and Autophagy mod inactive.
Screening CCc1ccc(-c2nn(-c3ccccc3)cc2C2SCC(=O)N2Cc2ccco2)cc1 (configuration not stated) returned Insulin prom inh inactive, L major viab 98, Ins promoter up inactive and Autophagy mod inactive.
For CC1(C)CC2CC(C)(CN2C(=O)c2cc(-c3ccccc3O)on2)C1 (configuration not stated) the results were L major viab inactive, WT yeast gro inh 63.3 and Ins promoter up inactive.
Cc1ccc(S(=O)(=O)c2cc(C#N)c(=O)[nH]c2N)cc1 was read as Insulin prom inh inactive, L major viab inactive, WT yeast gro inh inactive and Autophagy mod inactive.
Screening N#CCCN(Cc1cccnc1)C(=O)Nc1ccc(Cl)c(Cl)c1 returned Insulin prom inh inactive, L major viab 95, WT yeast gro inh inactive, Ins promoter up inactive and Autophagy mod inactive.
Screening CCOC(=O)c1c(CSc2nc(C)cc(C)c2C#N)n(C)c2cc(Br)c(OC(C)=O)cc12 returned Insulin prom inh inactive, L major viab 96, WT yeast gro inh inactive, Ins promoter up inconclusive and Autophagy mod inactive.
`COC(=O)CSc1nc(SCc2ccc(C)cc2)nc2c1CCCC2` gave Insulin prom inh inactive, L major viab inactive, WT yeast gro inh 70.0, Ins promoter up inactive and Autophagy mod inactive.
O=C1CN(C(=O)/C=C/c2cccc(Cl)c2)c2ccccc2N1 was read as L major viab inactive, WT yeast gro inh inactive, Ins promoter up inactive and Autophagy mod inactive.
For Cc1ccc(S(=O)(=O)Nc2cccc3ncccc23)cc1 the results were Ins promoter up inactive.
Screening COc1ccc(Cl)cc1C(=O)Nc1ccc2c(c1)OCO2 returned L major viab inactive, Ins promoter up inactive and Autophagy mod inactive.
`Cc1noc(C)c1CSc1nc2ccccc2n1C` gave Insulin prom inh inactive, L major viab inactive, WT yeast gro inh inactive, Ins promoter up inactive and Autophagy mod active.
Screening COc1ccc(-n2c(Cc3cccn3C)nnc2SCC(=O)NC2CCCC2)cc1 returned Insulin prom inh 100, L major viab inactive, WT yeast gro inh inactive and Autophagy mod inactive.
For CCOC(=O)c1nn(-c2cccc(OC)c2)c2nc(Nc3ccccc3)cc(=O)n12 the results were Insulin prom inh inactive, L major viab inactive, WT yeast gro inh inactive, Ins promoter up inactive and Autophagy mod active.
Screening CCC(c1nnc(SCC(=O)Nc2cccnc2Cl)n1-c1ccccc1)N(C)C (configuration not stated) returned L major viab inactive, WT yeast gro inh inactive and Autophagy mod inactive.
`CCOC(=O)C1=c2/c(=C/c3ccccc3OC)c(N)c(C#N)n2C(=O)C(c2ccccc2OC)S1` (configuration not stated) gave Insulin prom inh inactive, L major viab inactive, WT yeast gro inh inactive, Ins promoter up inactive and Autophagy mod active.
Cc1nn2c(CN(C(=O)COc3ccccc3)c3ccccc3)nnc2c2ccccc12 was read as Insulin prom inh inactive, L major viab 81, WT yeast gro inh inactive, Ins promoter up inactive and Autophagy mod inactive.
For C=CCNC(=O)/C(C#N)=C/c1cn(-c2ccccc2)nc1-c1cccs1 the results were Insulin prom inh inactive, L major viab inactive, WT yeast gro inh inactive, Ins promoter up inactive and Autophagy mod inactive.
Screening CC1CN(C2CCN(C(=O)COc3ccc(Cl)cc3)CC2)CC(C)O1 (configuration not stated) returned Insulin prom inh inactive, L major viab 92, WT yeast gro inh inactive and Autophagy mod inactive.
COc1ccc2[nH]c(C(=O)Nc3ccc4c(c3)OCO4)cc2c1 was read as Ins promoter up inactive.
O=[N+]([O-])c1ccc(OCC(O)CN2CCN(c3ccccc3F)CC2)cc1 (configuration not stated) was read as L major viab inactive, WT yeast gro inh inactive and Autophagy mod inactive.
Cc1cccc(C)c1NC(=O)c1sc(Cl)nc1C was read as Insulin prom inh inactive, L major viab inactive, WT yeast gro inh inactive, Ins promoter up inactive and Autophagy mod inactive.
